Assay results reported in PubChem BioAssay AID1159580 (chemical genetic matrix, 2015).
Hit rate of the full screen: of about 5,500 compounds, about 2,000 (36%) were called active. Not shown: some 18% with an inconclusive outcome. No stated cut-off is given here; in the data, active means normalized growth mostly below about 0.91 (no sharp cut-off); inconclusive means no clear call, values can overlap the other calls; inactive means mostly above about 0.92. This is one part of the list.

Assay: chemical genetic growth profiling, strain panel (AID 1159580);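 further: tested at 20 µM; growth read once vehicle control cultures reached saturation at 30 °C; 1 = growth at the plate median or of vehicle wells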
Conditions: growth OD
[1] = S. cerevisiae deletion strains, locus YDL101C, strain DUN1, stronger effect = lower value
[2] = S. cerevisiae deletion strains, locus YHR030C, strain SLT2, stronger effect = lower value

Measured: normalized growth

COCCCNC(=S)N/N=C\c1cc(Br)ccc1O
inactive: S. cerevisiae deletion strains, locus YAR019C, strain CDC15, stronger effect = lower value 0.967 | S. cerevisiae deletion strains, locus YBL105C, strain PKC1, stronger effect = lower value 0.971 | S. cerevisiae deletion strains, locus YBR135W, strain CKS1, stronger effect = lower value 0.962 | S. cerevisiae deletion strains, locus YBR136W, strain MEC1, stronger effect = lower value 0.967 | S. cerevisiae deletion strains, locus YBR160W, strain CDC28, stronger effect = lower value 0.961 | S. cerevisiae deletion strains, locus YDL017W, strain CDC7, stronger effect = lower value 0.966 | S. cerevisiae deletion strains, locus YDL028C, strain MPS1, stronger effect = lower value 0.963 | [1] 0.975 | S. cerevisiae deletion strains, locus YDL108W, strain KIN28, stronger effect = lower value 0.97 | S. cerevisiae deletion strains, locus YDL132W, strain cdc53, stronger effect = lower value 0.963 | S. cerevisiae deletion strains, locus YDL214C, strain PRR2, stronger effect = lower value 0.977 | S. cerevisiae deletion strains, locus YDR052C, strain DBF4, stronger effect = lower value 0.973 | S. cerevisiae deletion strains, locus YDR054C, strain cdc34, stronger effect = lower value 0.956 | S. cerevisiae deletion strains, locus YDR226W, strain ADK1, stronger effect = lower value 0.96 | S. cerevisiae deletion strains, locus YDR477W, strain SNF1, stronger effect = lower value 0.954 | S. cerevisiae deletion strains, locus YER123W, strain YCK3, stronger effect = lower value 0.989 | S. cerevisiae deletion strains, locus YER133W, strain GLC7, stronger effect = lower value 0.95 | S. cerevisiae deletion strains, locus YFL009W, strain cdc4, stronger effect = lower value 0.96 | S. cerevisiae deletion strains, locus YFL029C, strain CAK1, stronger effect = lower value 0.963 | S. cerevisiae deletion strains, locus YFR003C, strain YPI1, stronger effect = lower value 0.966 | S. cerevisiae deletion strains, locus YFR019W, strain FAB1, stronger effect = lower value 0.983 | S. cerevisiae deletion strains, locus YFR028C, strain CDC14, stronger effect = lower value 0.972 | S. cerevisiae deletion strains, locus YGR040W, strain KSS1, stronger effect = lower value 0.957 | S. cerevisiae deletion strains, locus YGR052W, strain FMP48, stronger effect = lower value 1 | S. cerevisiae deletion strains, locus YGR092W, strain DBF2, stronger effect = lower value 0.915 | [2] 0.898 | S. cerevisiae deletion strains, locus YHR079C, strain IRE1, stronger effect = lower value 0.967 | S. cerevisiae deletion strains, locus YHR082C, strain KSP1, stronger effect = lower value 1.03 | S. cerevisiae deletion strains, locus YHR205W, strain SCH9, stronger effect = lower value 0.943 | S. cerevisiae deletion strains, locus YIL147C, strain SLN1, stronger effect = lower value 0.957 | S. cerevisiae deletion strains, locus YJL095W, strain BCK1, stronger effect = lower value 0.992 | S. cerevisiae deletion strains, locus YJL128C, strain PBS2, stronger effect = lower value 0.936 | S. cerevisiae deletion strains, locus YJL157C, strain FAR1, stronger effect = lower value 0.965 | S. cerevisiae deletion strains, locus YJR016C, strain ILV3, stronger effect = lower value 0.966 | S. cerevisiae deletion strains, locus YJR066W, strain TOR1 (second series), stronger effect = lower value 0.983 | S. cerevisiae deletion strains, locus YJR066W, strain TOR1, stronger effect = lower value 1.02 | S. cerevisiae deletion strains, locus YKL048C, strain ELM1, stronger effect = lower value 0.98 | S. cerevisiae deletion strains, locus YKL067W, strain YNK1, stronger effect = lower value 0.984 | S. cerevisiae deletion strains, locus YKL101W, strain HSL1, stronger effect = lower value 0.975 | S. cerevisiae deletion strains, locus YKL193C, strain SDS22, stronger effect = lower value 0.954 | S. cerevisiae deletion strains, locus YKL203C, strain TOR2, stronger effect = lower value 1.02 | S. cerevisiae deletion strains, locus YLR113W, strain HOG1, stronger effect = lower value 0.985 | S. cerevisiae deletion strains, locus YLR133W, strain CKI1, stronger effect = lower value 0.967 | S. cerevisiae deletion strains, locus YLR403W, strain SFP1, stronger effect = lower value 0.91 | S. cerevisiae deletion strains, locus YML070W, strain DAK1, stronger effect = lower value 0.982 | S. cerevisiae deletion strains, locus YMR001C, strain CDC5, stronger effect = lower value 0.965 | S. cerevisiae deletion strains, locus YMR205C, strain PFK2 (second series), stronger effect = lower value 0.973 | S. cerevisiae deletion strains, locus YMR277W, strain FCP1, stronger effect = lower value 0.961 | S. cerevisiae deletion strains, locus YNL006W, strain LST8, stronger effect = lower value 0.965 | S. cerevisiae deletion strains, locus YNL020C, strain ARK1, stronger effect = lower value 0.975 | S. cerevisiae deletion strains, locus YNL161W, strain CBK1, stronger effect = lower value 0.962 | S. cerevisiae deletion strains, locus YNL183C, strain NPR1, stronger effect = lower value 1.09 | S. cerevisiae deletion strains, locus YNL207W, strain RIO2, stronger effect = lower value 0.967 | S. cerevisiae deletion strains, locus YNL222W, strain SSU72, stronger effect = lower value 0.966 | S. cerevisiae deletion strains, locus YNL307C, strain MCK1 (second series), stronger effect = lower value 0.97 | S. cerevisiae deletion strains, locus YOL078W, strain AVO1, stronger effect = lower value 0.964 | S. cerevisiae deletion strains, locus YOL136C, strain PFK27, stronger effect = lower value 0.982 | S. cerevisiae deletion strains, locus YOR061W, strain CKA2, stronger effect = lower value 0.974 | S. cerevisiae deletion strains, locus YOR119C, strain RIO1, stronger effect = lower value 1.03 | S. cerevisiae deletion strains, locus YOR231W, strain MKK1, stronger effect = lower value 0.997 | S. cerevisiae deletion strains, locus YOR329C, strain SCD5, stronger effect = lower value 0.966 | S. cerevisiae deletion strains, locus YPL031C, strain PHO85, stronger effect = lower value 0.938 | S. cerevisiae deletion strains, locus YPL153C, strain RAD53, stronger effect = lower value 0.951 | S. cerevisiae deletion strains, locus YPL204W, strain HRR25, stronger effect = lower value 0.937 | S. cerevisiae deletion strains, locus YPL209C, strain IPL1, stronger effect = lower value 0.965 | S. cerevisiae deletion strains, locus YPL256C, strain CLN2, stronger effect = lower value 0.903 | S. cerevisiae deletion strains, locus YPR025C, strain CCL1, stronger effect = lower value 0.962 | S. cerevisiae deletion strains, locus YPR106W, strain ISR1, stronger effect = lower value 0.971 | S. cerevisiae deletion strains, locus YPR111W, strain DBF20, stronger effect = lower value 0.967 | S. cerevisiae deletion strains, strain NNK1, stronger effect = lower value 0.982 | S. cerevisiae deletion strains, strain TSCII, stronger effect = lower value 0.964

COCCCNC(=S)N/N=C\c1cccc(OC)c1O
inactive: S. cerevisiae deletion strains, locus YAL013W, strain DEP1, stronger effect = lower value 0.984 | S. cerevisiae deletion strains, locus YBR229C, strain ROT2, stronger effect = lower value 1.02 | S. cerevisiae deletion strains, locus YCL061C, strain MRC1, stronger effect = lower value 0.979 | [1] 0.998 | S. cerevisiae deletion strains, locus YDL134C, strain PPH21, stronger effect = lower value 1.01 | S. cerevisiae deletion strains, locus YDR150W, strain NUM1, stronger effect = lower value 0.928 | S. cerevisiae deletion strains, locus YEL061C, strain CIN8, stronger effect = lower value 0.999 | S. cerevisiae deletion strains, locus YGR078C, strain PAC10, stronger effect = lower value 0.991 | [2] 1.01 | S. cerevisiae deletion strains, locus YHR087W, strain rtc3, stronger effect = lower value 1.01 | S. cerevisiae deletion strains, locus YJR043C, strain POL32, stronger effect = lower value 1.01 | S. cerevisiae deletion strains, locus YJR075W, strain HOC1, stronger effect = lower value 0.979 | S. cerevisiae deletion strains, locus YLR039C, strain RIC1, stronger effect = lower value 1.11 | S. cerevisiae deletion strains, locus YLR058C, strain SHM2 (second series), stronger effect = lower value 0.997 | S. cerevisiae deletion strains, locus YLR085C, strain ARP6, stronger effect = lower value 0.978 | S. cerevisiae deletion strains, locus YLR262C, strain YPT6, stronger effect = lower value 1.08 | S. cerevisiae deletion strains, locus YML094W, strain GIM5, stronger effect = lower value 0.994 | S. cerevisiae deletion strains, locus YMR219W, strain ESC1, stronger effect = lower value 0.991 | S. cerevisiae deletion strains, locus YMR263W, strain SAP30, stronger effect = lower value 0.991 | S. cerevisiae deletion strains, locus YMR307W, strain GAS1, stronger effect = lower value 0.951 | S. cerevisiae deletion strains, locus YNL153C, strain GIM3, stronger effect = lower value 0.987 | S. cerevisiae deletion strains, locus YNL298W, strain CLA4 (second series), stronger effect = lower value 1.04 | S. cerevisiae deletion strains, locus YNL322C, strain KRE1, stronger effect = lower value 0.989 | S. cerevisiae deletion strains, locus YNR030W, strain Alg12, stronger effect = lower value 0.982 | S. cerevisiae deletion strains, locus YOL006C, strain TOP1, stronger effect = lower value 0.988 | S. cerevisiae deletion strains, locus YPL055C, strain LGE1, stronger effect = lower value 0.856 | S. cerevisiae deletion strains, locus YPL241C, strain CIN2, stronger effect = lower value 0.964 | S. cerevisiae deletion strains, locus YPR135W, strain CTF4, stronger effect = lower value 0.94 | S. cerevisiae strains, strain wild type, stronger effect = lower value 1.02
